Only some compounds are listed: those with a hit (about 6.2% of all), similar ones and a draw of the others.
LASV entry inh: inhibitors of Lassa virus binding or cell entry; 300,000 compounds, 1.2% hits; AID 540256; Lassa virus pseudotype entry inhibition, cell reporter; Potency, µM (titrated, usually from 37.9 µM), actives largely listed as inhibitors; calls by dose curve; tested in HEK293 cells; further: nearly all actives have a fitted effect of over 50% in size
FMDV antiviral: blocks foot and mouth disease virus; 410,000 compounds, 1.2% hits; Potency, µM (series often up to 57.9 µM), actives largely listed as inhibitors; FMDV antiviral cell-based qHTS; AID 1159524; calls by dose curve; tested in HEK293T cells; further: read-out not given here; nearly all actives have a fitted effect of over 45% in size
HCMV antiviral: blocks human cytomegalovirus replication. HFF cells, HCMV-luciferase reporter, 72 h; active compounds read low. 410,000 compounds, 4.5% hits. activity change, negative = inhibition, % at 57.5 µM; in the data active means activity change below about -60%; inconclusive means no clear call, values can overlap the other calls; inactive means above about -39%
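Two compound doses tested in HFFs infected with HCMV-luciferase, MOI 1 PFU/cell, 72 h at 37C. Lysate luminescence read with OneGlo; data normalized against buffer-only and 10uM Salinomycin inhibitor controls.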
MARV entry inh: inhibitors of Marburg virus binding or cell entry | Potency, µM (titrated, usually from 37.8 µM), actives largely listed as inhibitors | AID 540276 | 300,000 compounds, 1.8% hits | Marburg virus pseudotyped entry inhibition, cell reporter; calls by dose curve; tested in HEK293 cells
Large screens that a line does not name were inactive; ! = not active in a repeat.

c1ccc(CNc2nc(NCc3ccccc3)c3ccccc3n2)cc1	LASV entry inh 10µM, FMDV antiviral inconclusive, MARV entry inh inconclusive (no result: HCMV antiviral)
CN(C)CCCNC(=S)N(CCN(C)C)Cc1cc2cc3c(cc2[nH]c1=O)OCCO3	MARV entry inh inconclusive
Cc1ccc(C)c(NC(=O)CSc2ccc3nc(-c4ccccc4)cn3n2)c1	none (no result: MARV entry inh)
Cc1ccc(C)c(NC(=O)c2cc(-c3ccccc3)nn2-c2ccccc2)c1	LASV entry inh inconclusive, FMDV antiviral inconclusive, HCMV antiviral inconclusive, MARV entry inh 11µM
COC(=O)c1ccc(C(=O)N2CCc3c(C(=O)NC(C)c4ccco4)c(OC)cc(=O)n3CC2)cc1 (stereo not given)	none (no result: LASV entry inh, HCMV antiviral, MARV entry inh)
COc1ccc(N2CCN(C(=O)C3CCN(S(=O)(=O)c4ccc(F)cc4)CC3)CC2)cc1	none
CCOC(=O)C1CCCN(C(=O)CCS(=O)(=O)c2cc3c(cc2Cl)NC(=O)CO3)C1 (stereo not given)	none (no result: MARV entry inh)
COc1ccc(CN2C(=O)C(n3c(C)ccc3C)c3cc(F)ccc32)cc1 (stereo not given)	none (no result: LASV entry inh, FMDV antiviral, MARV entry inh)
O=c1c2ccccc2sn1-c1cccc(Cl)c1	none (no result: LASV entry inh, MARV entry inh)
Cn1c2ccccc2c2cc([N+](=O)[O-])ccc21	none
Cc1ccc(C)c(Cn2c3ccccc3c3cnn(CC(=O)NCCCc4ccccc4)c(=O)c32)c1	MARV entry inh inconclusive
COc1cc(OC)cc(-c2cc3nc(C)c(CCC(=O)O)c(C)n3n2)c1	FMDV antiviral 1.41µM, HCMV antiviral -79.3 (no result: LASV entry inh)
CCOC(=O)N1CCN(S(=O)(=O)c2ccc(C(=O)Nc3nnc(CC)o3)cc2)CC1	LASV entry inh inconclusive
Cc1ccc(NCc2ccc(O)c3ncccc23)cc1C	LASV entry inh inconclusive, HCMV antiviral -79, MARV entry inh inconclusive
CS(=O)(=O)Nc1ccc(C(=O)Nc2ccc(S(=O)(=O)N3CCCCC3)cc2)cc1	HCMV antiviral -76
CCCC(=O)Nc1ccc2oc(-c3ccncc3)nc2c1	none
Cc1cccc(OCC(=O)Nc2nnn(C)n2)c1C	HCMV antiviral -102
C=CCn1c(SCC(=O)NCCO)nc2sc(C)c(C)c2c1=O	FMDV antiviral 3.55µM
Cc1ccc(NC(=O)c2sc3ccccc3c2Cl)nc1	LASV entry inh 5.8µM, MARV entry inh inconclusive (no result: FMDV antiviral)
O=C(Nc1ncc([N+](=O)[O-])s1)c1cccc([N+](=O)[O-])c1	HCMV antiviral -99 (no result: LASV entry inh, MARV entry inh)
CCOC(=O)[C@]12CCC=C1N(Cc1ccc3c(c1)OCO3)C(=O)[C@H](CC(=O)NCc1cccc(C(F)(F)F)c1)C2	none (no result: LASV entry inh, MARV entry inh)
CC(CCC(=O)OC[C@H]1O[C@H](C#Cc2ccccc2)C=C[C@H]1Oc1ccc(C)cc1)=NO[C@H](C)c1cn([C@H](CO)Cc2ccccc2)nn1	MARV entry inh inconclusive (no result: FMDV antiviral, HCMV antiviral)
Cc1ccc(S(=O)(=O)Nc2ccc(-c3nnc(SCc4ccccc4Cl)o3)cc2)cc1	LASV entry inh inconclusive, HCMV antiviral -83.5, MARV entry inh inconclusive
O=C(CCN1C(=O)/C(=C\c2ccccc2)SC1=S)N1CCCCC1	HCMV antiviral -68
Nc1ccccc1SCc1c(Cl)cccc1Cl	none
Cc1ccc(-c2nc(NC(=O)c3cc(C(C)(C)C)nn3C)sc2C)cc1Cl	LASV entry inh inconclusive, FMDV antiviral inconclusive, HCMV antiviral -61, MARV entry inh inconclusive
COc1ccc(N2CC(C(=O)Nc3nccs3)CC2=O)cc1 (stereo not given)	HCMV antiviral -78
Cc1c(C(C)C)c(=O)n(-c2ccc(S(=O)(=O)NC3CCCCC3)cc2)n1C	LASV entry inh inconclusive, HCMV antiviral -89.3, MARV entry inh inconclusive
C[C@H](O)[C@@H]1C(=O)N2CCc3c([nH]c4cccc(-c5ccccc5)c34)[C@@H]2C[C@@H]1N(C)C(=O)NC1CCCCC1	none (no result: LASV entry inh, FMDV antiviral, MARV entry inh)
COc1cc(C(=O)Nc2nc(-c3cccs3)cs2)cc(OC)c1OC	LASV entry inh 10.3µM, MARV entry inh 18.3µM (no result: FMDV antiviral)
COc1cccc(C(=O)c2cn(CC(=O)NCc3ccccc3Cl)c3nc(C)ccc3c2=O)c1	LASV entry inh inconclusive (no result: MARV entry inh)
COc1cccc(C(=O)c2sc(NC(C)C)nc2N)c1	HCMV antiviral -97, MARV entry inh inconclusive
C/C1=C/CCCc2cc(OS(=O)(=O)C(F)(F)F)ccc2OCC1	none (no result: LASV entry inh, FMDV antiviral, MARV entry inh)
COc1ccc(Cc2c(-c3ccccc3)nc3c(C)cc(Br)cn23)c(C)c1	none (no result: LASV entry inh, MARV entry inh)
C#CC[N+](C)(C)CCCCCCCCCC	HCMV antiviral -98
CCCC(=O)Nc1cccc(-c2nc3cc(C)c(C)cc3o2)c1C	LASV entry inh inconclusive (no result: MARV entry inh)
O=C(C1=C(O)C(=O)N(c2ncccn2)[C@@H]1c1cccc(Cl)c1)c1ccco1	none (no result: LASV entry inh, FMDV antiviral, HCMV antiviral)
O=C(c1ccccc1)c1nn(-c2ccccc2)c(=O)cc1C(F)(F)F	LASV entry inh inconclusive, HCMV antiviral -67.0, MARV entry inh inconclusive
O=C(NCCc1ccccc1)c1cc(=O)[nH]c2ccccc12	HCMV antiviral -60
CC(Oc1ccc2c(-c3ccccc3)cc(=O)oc2c1)C(=O)NC(Cc1c[nH]c2ccc(O)cc12)C(=O)O (stereo not given)	HCMV antiviral -76.7 (no result: LASV entry inh, MARV entry inh)
COc1cccc(CNC(=O)CSc2ccc(-c3sc(-c4ccccc4)nc3C)nn2)c1	LASV entry inh inconclusive, FMDV antiviral inconclusive (no result: MARV entry inh)
Cc1cc(/C=C(\C#N)C(N)=O)c(C)n1-c1ccc(N2CCOCC2)c([N+](=O)[O-])c1	FMDV antiviral inconclusive, HCMV antiviral -75, MARV entry inh inconclusive
Cc1ccc(OCCCSc2nc(-c3ccc(C(C)(C)C)cc3)nc3cc(=O)[nH]n23)cc1C	HCMV antiviral inconclusive (no result: MARV entry inh)
COc1ccc(Cl)cc1C(Nc1cccnc1)c1ccc2cccnc2c1O (stereo not given)	LASV entry inh inconclusive, MARV entry inh 11µM
C#CC[N+](C)(C)CCCCCCCC	HCMV antiviral -77
N/C(=N\OC(=O)c1cccc(C(F)(F)F)c1)c1cnccn1	none (no result: LASV entry inh, MARV entry inh)
Cc1cn([C@H]2C[C@H](O)[C@@H](CNCc3ccc(Oc4cc(-n5cccn5)ncn4)cc3)O2)c(=O)[nH]c1=O	none (no result: LASV entry inh, MARV entry inh)
COC(=O)c1cc(C(=O)OC)n2c(C)cc3ccccc3c12	none (no result: LASV entry inh, FMDV antiviral, HCMV antiviral)
O=C(CCN1C(=O)C2C3C=CC(C4CC34)C2C1=O)Oc1ccc(Br)cc1 (stereo not given)	MARV entry inh inconclusive
O=C(NC1CCCCC1)c1nnc2n1CCN(C(=O)c1ccc3occc3c1)C2	none (no result: LASV entry inh, FMDV antiviral, MARV entry inh)
COc1cccc(CN(C)C(=O)c2cccc(S(=O)(=O)N3CCN(c4ccccc4)CC3)c2)c1	FMDV antiviral inconclusive (no result: LASV entry inh, MARV entry inh)
CCOc1cccc(C(=O)Nc2ccc3oc(Cc4ccc(Cl)cc4)nc3c2)c1	LASV entry inh inconclusive, FMDV antiviral 8.9µM, HCMV antiviral -60, MARV entry inh inconclusive
O=C(c1cnccn1)N1CCC2(CCCN(C(c3ccccc3)c3ccccc3)C2)CC1	none (no result: LASV entry inh, HCMV antiviral, MARV entry inh)
O=C(CSC1c2ccccc2-c2ccccc21)N/N=C/c1ccc(C(=O)O)cc1	none
COC(=O)c1cccc(CN2C(=O)SC(Nc3ccccc3C)C2=O)c1 (stereo not given)	none
Cc1cccnc1NC(=O)c1sc2ccccc2c1Cl	LASV entry inh inconclusive, MARV entry inh inconclusive
O=S(=O)(c1ccccc1)C(Br)S(=O)(=O)c1ccccc1	none (no result: LASV entry inh, MARV entry inh)

Screening data deposited in PubChem BioAssay by National Center for Advancing Translational Sciences (NCATS).
